Consider seven compounds from PubChem BioAssay (Tox21).

Test [1] can be described thus: qHTS assay to identify small molecule antagonists of the androgen receptor (AR) signaling pathway using the MDA cell line in the presence of 0.5 nM R1881 - cell viability counter screen (AID 1259242). Note: nearly all actives have a fitted effect of over 45% in size. Note: potency is the fitted concentration of half-maximal effect. The procedure, abridged:
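MDA-kb2 cells (human breast carcinoma, stably carrying MMTV-luciferase reporter) were exposed to compounds with 0.5 nM R1881 (final) for 16 hr at 37C, 0% CO2; viability then read as live-cell protease fluorescence (CellTiter-Fluor, 30 min) in the same wells.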

The target in test [2] is Estrogen receptor (Homo sapiens) (UniProt P03372). The experiment in a line: qHTS assay to identify small molecule antagonists of the estrogen receptor alpha (ER-alpha) signaling pathway using the BG1 cell line in the presence of 0.1 nM 17-beta-estradiol (AID 1259244). Note: nearly all actives have a fitted effect of over 50% in size. Note: potency is the fitted concentration of half-maximal effect. Summed up:
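VM7Luc4E2 cells (endogenous full-length ER-alpha, stable 4xERE-luciferase) were grown 5 days in phenol red-free medium with charcoal-stripped FBS, then exposed 22 h at 37C to compounds plus 0.1 nM (final) 17beta-estradiol; ONE-Glo luminescence read-out.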

Test [3] is described as follows: qHTS assay to identify small molecule HDAC inhibitors (AID 1259364). Note: top concentration of the series differs between compounds; nearly all actives have a fitted effect of over 45% in size. Summed up:
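Wild-type HCT-116 cells were plated overnight, exposed to compounds for 2 h at 37 °C, then given HDAC-Glo class I/II luminogenic reagent for 30 min at room temperature before luminescence was read.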

Test [4] is described as follows: qHTS assay to identify small molecule HDAC inhibitors - cell viability counter screen (AID 1259365). Note: series mostly up to about 92 µM; nearly all actives have a fitted effect of over 50% in size. The procedure, abridged: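 Following a 2hr exposure of overnight-plated wild-type HCT-116 cells to DMSO-delivered compounds, CellTiter-Glo was added and luminescence recorded after 30min at room temperature.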
The nature of test [5]: qHTS assay to identify small molecule agonists of the sonic hedgehog signaling (Shh) pathway - cell viability counter screen (AID 1259366). Note: nearly all actives have a fitted effect of over 50% in size. Note: potency is the fitted concentration of half-maximal effect. Summed up: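 After a 4hr attachment at 37C, NIH/3T3 cells bearing an integrated Gli1-driven luciferase reporter were dosed with compounds. Treatment lasted 24hr, with the final hour including CellTiter-Fluor for a fluorescence viability measurement.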

A short description of test [6]: qHTS assay to identify small molecule antagonists of the sonic hedgehog signaling (Shh) pathway - cell viability counter screen (AID 1259367). Note: nearly all actives have a fitted effect of over 55% in size. Note: potency is the fitted concentration of half-maximal effect. Summed up:
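Cells: 3T3 Gli1-Luc, 2,000/well, 4 hr pre-incubation. Compounds in DMSO, then conditioned medium. Incubation 24 hr, 37C, 5% CO2. CellTiter-Fluor at 23 hr, 1 hr, fluorescence.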

Test [7] in a line: qHTS assay to identify small molecule agonists of the sonic hedgehog signaling (Shh) pathway (AID 1259368; calls by dose curve; note: series mostly up to about 92 µM; nearly all actives have a fitted effect of over 15% in size). The procedure, abridged:
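NIH/3T3-derived 3T3Gli1-Luc cells carrying a stably integrated Gli1 response element–firefly luciferase reporter were plated, left 4 hr at 37 C, then given compounds in DMSO for 24 hr. Luminescence was read 30 min after adding luciferase reagent.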

Test [8] is described as follows: qHTS assay to identify small molecule antagonists of the sonic hedgehog signaling (Shh) pathway (AID 1259369; calls by dose curve; note: nearly all actives have a fitted effect of over 45% in size; note: potency is the fitted concentration of half-maximal effect). Summed up: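 NIH/3T3-derived 3T3Gli1-Luc cells with stably integrated Gli1-Luc reporter were preincubated 4hr at 37 C, then given compounds in DMSO plus Shh conditioned medium and incubated 24hr. Firefly luciferase luminescence read after 30min reagent at room temperature.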

Test [9] concerns the target Estrogen receptor beta (Homo sapiens) (UniProt Q92731). Kind of test: qHTS assay to identify small molecule agonists of the estrogen receptor beta (ER-beta) signaling pathway (AID 1259377; active = well fitted activation curve with a large enough effect in the signal ratio in the repeat runs, not every such curve was filed as active; the % refers to the signal ratio). Summed up:
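In HEK293T cells bearing a UAS-beta-lactamase reporter under ER-beta control, DMSO-delivered compounds were incubated for 16 hr at 37C. Activity was detected as fluorescence 2 hours after LiveBLAzer B/G FRET substrate addition.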

For test [10] the target is unchanged. The experiment in a line: qHTS assay to identify small molecule antagonists of the estrogen receptor beta (ER-beta) signaling pathway (AID 1259378; active = well fitted inhibition curve with a large enough effect in the signal ratio in the repeat runs, not every such curve was filed as active; the % refers to the signal ratio). The procedure, abridged: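 Antagonist mode: compounds added to beta-lactamase reporter HEK293T ER-beta-UAS cells stimulated with E2 (1nM final), 16 hr at 37C. LiveBLAzer B/G FRET substrate, 2 hours room temperature, fluorescence read-out.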

Test [11] can be described thus: qHTS assay to identify small molecule agonists of the androgen receptor (AR) signaling pathway in the presence of an antagonist - cell viability counter screen (AID 1259379). Note: nearly all actives have a fitted effect of over 25% in size. Note: potency is the fitted concentration of half-maximal effect. Summed up:
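MDA-kb2 human breast carcinoma cells (stable MMTV-luciferase, AR/GR responsive) were seeded 3,000 cells/well, pre-incubated 5 hr at 37C without CO2, then given 3.0uM nilutamide and compounds at 15 concentrations for 16 hr. Viability was read by CellTiter-Fluor fluorescence.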

Test [12] is described as follows: qHTS assay to identify small molecule agonists of the estrogen receptor beta (ER-beta) signaling pathway - cell viability counter screen (AID 1259380). Note: nearly all actives have a fitted effect of over 30% in size. Note: potency is the fitted concentration of half-maximal effect. Summed up:
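ER-beta-UAS-bla HEK293T cells in medium with 2% charcoal-stripped FBS were preincubated 6 hr at 37C, dosed with compound in DMSO for 16 hr, then after the bla read, CellTiter-Glo was added for 30 min at room temperature; luminescence recorded.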

Test [13] is described as follows: qHTS assay to identify small molecule antagonists of the estrogen receptor beta (ER-beta) signaling pathway - cell viability counter screen (AID 1259382).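 Note: HEK293T cells carrying ER-beta-UAS-bla reporter stimulated with estradiol; series mostly up to about 92 µM; nearly all actives have a fitted effect of over 55% in size.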 The procedure, abridged: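 ER-beta-UAS-bla HEK293T cells (2,000/well, 2% charcoal-stripped FBS) were pre-incubated 6 hr at 37C, then given compound plus 1nM final 17-beta-estradiol for 16 hr. Viability was read in the same wells by CellTiter-Glo luminescence after 30 min at room temperature.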

The target in test [14] is Estrogen receptor (Homo sapiens) (UniProt P03372). Kind of test: qHTS assay to identify small molecule agonists of the estrogen receptor alpha (ER-alpha) signaling pathway in the presence of an antagonist (AID 1259383; calls by dose curve; note: top concentration of the series differs between compounds; nearly all actives have a fitted effect of over 15% in size). The procedure, abridged:
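VM7Luc4E2 cells (endogenous full-length ER-alpha, 4×ERE-luciferase) were precultured 5 days in phenol red-free medium with 10% charcoal-stripped FBS, given 10.0nM ICI-182,780 (final), then treated with compounds at 15 concentrations for 22hr at 37C; luminescence read with ONE-Glo.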

Test [15] is described as follows: qHTS assay to identify small molecule agonists or antagonists of the thyroid stimulating hormone receptor (TSHR) signaling pathway - wild type cell line counter screen (AID 1259384; calls by dose curve). Summed up: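 Counter screen in untransfected Hek293: compounds (15-point titration, triplicate) plus phosphodiesterase inhibitor Ro20-1724 added after 18 h plating; 30 min RT. Intracellular cAMP via competitive d2/cryptate immunoassay, 1 h incubation.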

Test [16] has as its target Thyrotropin receptor (Homo sapiens) (UniProt P16473). The experiment in a line: qHTS assay to identify small molecule antagonists of the thyroid stimulating hormone receptor (TSHR) signaling pathway (AID 1259385; calls by dose curve; note: nearly all actives have a fitted effect of over 20% in size). The procedure, abridged: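 Antagonist mode: compound-treated TSHR-expressing HEK293 cells were stimulated with 1.5 ng/mL TSH (final) in presence of Ro20-1724 for 30 min at RT. HTRF cAMP detection after 1 h; each compound tested at 15 concentrations, triplicate.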

The nature of test [17]: qHTS assay to identify small molecule agonists of the estrogen receptor alpha (ER-alpha) signaling pathway in the presence of an antagonist - cell viability counter screen (AID 1259386). Note: nearly all actives have a fitted effect of over 30% in size. Note: potency is the fitted concentration of half-maximal effect. The procedure, abridged:
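VM7Luc4E2 cells (endogenous full-length ER-alpha, 4×ERE-luciferase) were held 5 days in phenol red-free medium with 10% charcoal-stripped FBS, plated, then given 10.0nM ICI-182,780 and compounds at 15 concentrations for 22hr at 37C; viability read by CellTiter-Fluor fluorescence.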

Test [18] is described as follows: qHTS assay to identify small molecule phospholipidosis (PLD) inducers (AID 1259344; active = well fitted curve in the direction sought with a large enough effect; an effect the other way counts as inactive or inconclusive). The procedure, abridged: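 Phospholipidosis is scored by imaging LipidTOX-stained pits in HepG2 cells exposed to compound for 24 h at 37 C; pit counts and integrated intensities per well and per cell serve as outputs.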

Records with an inconclusive call do not appear. The source made the active and inactive calls. Unless noted, calls come from the whole dose curve; as a rule, active = well fitted curve in the direction sought with a large enough effect in the repeat runs; inconclusive = weak or mixed curves; inactive = no such curve, though single readings can be large; an effect the other way counts as inactive or inconclusive.

Chain of Estrogen receptor beta (Homo sapiens) (Q92731 whole entry, looked up): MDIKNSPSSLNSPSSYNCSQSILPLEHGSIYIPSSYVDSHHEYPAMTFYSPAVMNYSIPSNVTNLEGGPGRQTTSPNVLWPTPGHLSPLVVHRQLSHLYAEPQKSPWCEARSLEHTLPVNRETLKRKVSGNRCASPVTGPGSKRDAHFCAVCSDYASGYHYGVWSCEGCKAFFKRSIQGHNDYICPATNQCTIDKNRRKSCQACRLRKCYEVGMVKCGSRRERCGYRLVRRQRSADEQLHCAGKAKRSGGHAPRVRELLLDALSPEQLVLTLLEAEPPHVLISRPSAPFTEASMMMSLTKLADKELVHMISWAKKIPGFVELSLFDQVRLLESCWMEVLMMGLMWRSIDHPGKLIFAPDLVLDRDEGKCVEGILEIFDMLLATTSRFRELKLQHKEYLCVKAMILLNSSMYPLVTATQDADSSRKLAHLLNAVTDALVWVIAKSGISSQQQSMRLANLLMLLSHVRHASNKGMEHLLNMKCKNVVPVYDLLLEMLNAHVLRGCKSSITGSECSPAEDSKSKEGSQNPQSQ
Chain of Estrogen receptor (Homo sapiens) (P03372 whole entry, looked up): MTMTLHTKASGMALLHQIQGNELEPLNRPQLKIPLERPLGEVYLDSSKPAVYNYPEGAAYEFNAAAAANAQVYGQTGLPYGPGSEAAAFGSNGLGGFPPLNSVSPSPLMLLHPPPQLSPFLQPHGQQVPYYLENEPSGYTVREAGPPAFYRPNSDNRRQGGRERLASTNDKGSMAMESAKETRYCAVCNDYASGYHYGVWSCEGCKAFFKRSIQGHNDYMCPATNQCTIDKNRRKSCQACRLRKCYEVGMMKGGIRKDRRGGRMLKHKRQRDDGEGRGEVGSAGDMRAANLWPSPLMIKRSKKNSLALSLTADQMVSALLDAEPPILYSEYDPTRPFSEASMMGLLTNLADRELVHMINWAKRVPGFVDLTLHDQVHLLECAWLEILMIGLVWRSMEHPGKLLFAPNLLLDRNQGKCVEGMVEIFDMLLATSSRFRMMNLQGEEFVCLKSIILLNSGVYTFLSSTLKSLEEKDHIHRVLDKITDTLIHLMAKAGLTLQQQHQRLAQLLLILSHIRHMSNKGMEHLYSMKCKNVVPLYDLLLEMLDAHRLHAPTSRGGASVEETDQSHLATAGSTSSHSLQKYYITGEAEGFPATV
Chain of Thyrotropin receptor (Homo sapiens) (P16473 whole entry, looked up): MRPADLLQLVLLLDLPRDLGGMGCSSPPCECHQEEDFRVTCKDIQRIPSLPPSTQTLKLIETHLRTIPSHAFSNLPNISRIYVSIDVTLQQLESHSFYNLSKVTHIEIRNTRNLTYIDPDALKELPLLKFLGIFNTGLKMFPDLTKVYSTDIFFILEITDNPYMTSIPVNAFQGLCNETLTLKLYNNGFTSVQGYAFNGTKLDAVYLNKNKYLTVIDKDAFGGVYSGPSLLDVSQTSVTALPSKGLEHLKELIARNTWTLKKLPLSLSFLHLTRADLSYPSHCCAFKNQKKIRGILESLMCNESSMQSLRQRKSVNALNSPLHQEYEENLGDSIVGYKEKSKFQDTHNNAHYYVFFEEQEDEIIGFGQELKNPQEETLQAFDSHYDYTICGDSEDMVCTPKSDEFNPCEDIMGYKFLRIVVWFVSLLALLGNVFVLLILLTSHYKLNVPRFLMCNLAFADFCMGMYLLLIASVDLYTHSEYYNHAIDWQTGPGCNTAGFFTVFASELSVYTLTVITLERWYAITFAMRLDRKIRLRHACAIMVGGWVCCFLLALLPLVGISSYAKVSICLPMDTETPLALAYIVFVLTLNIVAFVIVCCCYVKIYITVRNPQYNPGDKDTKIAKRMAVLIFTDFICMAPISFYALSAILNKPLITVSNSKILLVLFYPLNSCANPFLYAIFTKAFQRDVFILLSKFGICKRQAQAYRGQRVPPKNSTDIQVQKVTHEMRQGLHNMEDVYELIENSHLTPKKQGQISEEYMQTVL

Take `C[C@]12CCC(=O)C=C1CC[C@@H]1[C@@H]2[C@@H](O)C[C@@]2(C)[C@H]1CC[C@]2(O)C(=O)COC(=O)CCC(=O)O`: the Potency result in test [1], in [2], in test [3], in [4], in test [5] and in [6] was “inactive” in each case. In addition, the Potency result in test [7], in test [8], in test [9], in test [10], in test [11] and in [12] was “inactive” throughout. Besides, the Potency entry in test [13], in test [14], in [16] and in test [17] was “inactive” in each case. Moreover, the outcome in test [15] was inactive.

As to `O=c1cccccc1O`, the Potency result in test [1], in test [2], in [3], in test [4], in test [7] and in test [9] was “inactive” throughout. In addition, the Potency entry in [10], in test [11], in test [14], in test [16] and in test [17] was “inactive” in each case. Also, the values for the Potency in [5], in test [6] and in [8] were 55.5 µM (active), 62.3 µM (active) and 24.8 µM (active), respectively. Besides, the call in test [15] was inactive.

As for `CCOc1ccc2nc3cc(N)ccc3c(N)c2c1`, the Potency result in [1], in [2], in test [18], in test [3], in [4] and in [7] was “inactive” each time. The Potency result in [11] and in [14] was “inactive” in each case.

`N/C(=N\N=C\c1ccc(Cl)cc1)N/N=C/c1ccc(Cl)cc1`: the Potency result in test [1], in [2], in test [18], in [4], in [5] and in test [6] was “inactive” each time. Besides, the Potency result in test [7], in test [9], in test [14] and in [17] was “inactive” each time. In addition, the Potency in [11] and in test [12] was 29.8 µM (active) each time.

On to `CC(C)n1nc(-c2cc3cc(O)ccc3[nH]2)c2c(N)ncnc21`, for which the Potency result in [1], in test [18], in [3], in test [4], in [7] and in test [14] was “inactive” in each case. The Potency result in test [16] is “inactive”. The Potency was 0.376 µM (active) in test [2], 0.841 µM (active) in [5], 0.944 µM (active) in [6] and 0.211 µM (active) in test [12]. Also, in [15], the result was inactive.

In the case of `CC(=O)OCC(C)OC(C)=O` (stereo not given), the Potency result in test [1], in test [2], in test [3], in test [4], in [5] and in [6] was “inactive” in each case. For the same compound, the Potency result in test [7], in [9], in test [10], in test [11], in [12] and in test [13] was “inactive” in each case. The Potency entry in test [14], in test [16] and in [17] was “inactive” each time. Moreover, the Potency in test [8] was 68.6 µM (active). The call in test [15] was inactive.

Take `OC1(c2ccc(Cl)c(C(F)(F)F)c2)CCN(CCCC(c2ccc(F)cc2)c2ccc(F)cc2)CC1`: the Potency in test [1] is 13.3 µM (active); in [2] it was 26.6 µM (active); in [5] it was 13.3 µM (active); in test [6] it was 18.8 µM (active); in [8], 13.3 µM (active); in test [11], 18.8 µM (active). Further, the Potency in test [12] is 10.6 µM (active); in test [17] it was 33.5 µM (active). Moreover, the Potency result in [18], in test [3], in test [7], in test [14] and in test [16] was “inactive” each time. The call in [15] was inactive.
